An excerpt weighted towards active compounds, which were near 10% of everything screened.
FLuc inh: inhibitors of firefly (Photinus pyralis) luciferase | Potency, µM (titrated, usually from 115 µM), actives largely listed as inhibitors | AID 1347043 | purified P. pyralis luciferase, luminescence, biochemical | P08659 | actives 2.5% (n = 76,000); further: on the % scale 0 is the no-effect control and ±100 the full control effect; nearly all actives have a fitted effect of over 65% in size
Target sequence (P08659 whole entry, looked up): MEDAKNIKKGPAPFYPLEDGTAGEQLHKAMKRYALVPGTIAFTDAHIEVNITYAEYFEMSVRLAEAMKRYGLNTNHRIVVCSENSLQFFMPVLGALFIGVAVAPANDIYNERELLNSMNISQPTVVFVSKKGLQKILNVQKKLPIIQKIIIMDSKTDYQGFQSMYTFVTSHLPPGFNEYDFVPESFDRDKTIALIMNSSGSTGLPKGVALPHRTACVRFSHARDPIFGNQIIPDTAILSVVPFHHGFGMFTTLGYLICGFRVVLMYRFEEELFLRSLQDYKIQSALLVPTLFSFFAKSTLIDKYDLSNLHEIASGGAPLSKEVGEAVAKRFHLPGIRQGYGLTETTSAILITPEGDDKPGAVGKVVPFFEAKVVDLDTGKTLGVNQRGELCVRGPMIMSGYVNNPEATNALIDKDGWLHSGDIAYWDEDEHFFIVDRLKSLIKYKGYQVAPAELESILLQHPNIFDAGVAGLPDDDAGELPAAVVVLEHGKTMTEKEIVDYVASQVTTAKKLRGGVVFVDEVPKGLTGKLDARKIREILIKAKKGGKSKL
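FLuc 10nM, D-luciferin 10uM, ATP 10uM, Mg acetate 10mM, Tris acetate pH 7.5, Tween/BSA; cpd qHTS; enzyme added last; CCD luminescence.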
GPT2 inhibitor: GPT2 alanine aminotransferase inhibition | Recombinant GPT2, coupled pyruvate oxidase/HRP Amplex Red fluorescence | actives 0.25% (n = 100,000) | Potency, µM (highest dose often 57.7 µM), for the others: at the highest dose activity change, negative = inhibition, most hits filed as inhibitors | AID 1671188; further: on the % scale 0 is the no-effect control and ±100 the full control effect; nearly all actives have a fitted effect of over 60% in size
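Inhibition is scored from Amplex Red fluorescence generated when pyruvate oxidase and HRP act on pyruvate released by GPT2. Reactions contain 10ng/uL enzyme, 250uM a-KG and 2mM L-alanine and run 30 min at room temperature.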
hNpr1 antagonist: human Npr1 receptor antagonism. P16066. HEK293 hNpr1 GloSensor cGMP, ANP-stimulated luminescence. Potency, µM (highest dose often 46.3 µM), for the others: top-dose activity change, negative = inhibition, actives largely listed as inhibitors. actives 1.6% (n = 76,000). AID 1347048; calls by dose curve; further: on the % scale 0 is the no-effect control and ±100 the full control effect; nearly all actives have a fitted effect of over 60% in size
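HEK293 cells stably expressing human Npr1 and cGMP GloSensor pGS-40F, loaded 2 h with 2% GloSensor reagent, given compound 30 min at room temperature. Luminescence read before and 20 min after 0.1 nM hNppA.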
NIH3T3 tox: kills NIH 3T3 cells | NIH 3T3 viability, CellTiter-Glo ATP luminescence, 48-72 h | Potency, µM (doses to about 96.7 µM), for inactives: at the top dose activity change, negative = cytotoxicity, hits mostly inhibitors | actives 4.3% (n = 94,000) | AID 1345082; further: on the % scale 0 is the no-effect control and ±100 the full control effect; nearly all actives have a fitted effect of over 55% in size
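Luminescent ATP readout (CellTiter-Glo, 10 min RT) after 48 or 72 hr compound exposure of NIH 3T3 cells seeded at 400 cells/well in 1536-well format; quantitative HTS.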
HEK293 tox: cytotoxic compounds in HEK 293 cells; actives 6.6% (n = 94,000); Potency, µM (highest dose often 115 µM), for the others: at the highest dose activity change, negative = cytotoxicity, most hits filed as inhibitors; HEK 293 viability, ATP luminescence (CellTiter-Glo), 48-72 h; AID 1345083; further: on the % scale 0 is the no-effect control and ±100 the full control effect; nearly all actives have a fitted effect of over 60% in size
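qHTS cytotoxicity; HEK 293, 250 cells/well; compound pinned; 48 or 72 hr, 37 degree Celsius, 5% CO2, 95% humidity; CellTiter-Glo, 10 min RT; luminescence (ATP).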
NPR1 antag cnf: hNpr1 antagonism, confirmation assay | shares compounds with hNpr1 antagonist | HEK293 hNpr1 cGMP GloSensor luminescence, ANP-stimulated | Potency, µM (highest dose often 57.6 µM), without a hit: at the top dose activity change, negative = inhibition, most hits filed as inhibitors | actives 76% (n = 1,400) | AID 1347044; calls by dose curve; further: nearly all actives have a fitted effect of over 70% in size
NPR2 antag: hNpr2 antagonism, selectivity versus Npr1. HEK293 hNpr2 GloSensor cGMP luminescence, CNP-stimulated. Potency, µM (top dose mostly 57.6 µM), without a hit: top-dose activity change, negative = inhibition, actives largely listed as inhibitors. actives 67% (n = 1,400). shares compounds with hNpr1 antagonist; calls by dose curve; further: nearly all actives have a fitted effect of over 70% in size
FLuc counter: inhibits firefly luciferase, false Npr1 antagonist flag. Potency, µM (series often up to 57.6 µM), for the others: at the highest dose activity change, negative = inhibition, actives largely listed as inhibitors. actives 0.7% (n = 1,400). purified FLuc enzyme, luminescence, Km substrate. shares compounds with hNpr1 antagonist; further: 0% is about no effect
GloSensor cGMP: reduces cGMP signal in GloSensor control cells; shares compounds with hNpr1 antagonist; Potency, µM (highest dose often 57.6 µM), without a hit: top-dose activity change, negative = inhibition, most hits filed as inhibitors; AID 1347051; actives 69% (n = 1,400); HEK293 GloSensor cGMP, SNP-stimulated, luminescence; calls by dose curve; further: on the % scale 0 is the no-effect control and ±100 the full control effect; nearly all actives have a fitted effect of over 70% in size
Numbers without * were called inactive; i = inactive; ? = inconclusive; nt = no result shown; [ ] = another dose, or the depositor's remark. Unless noted, the call rests on the fitted dose curve; in most records, active means well fitted curve in the direction sought with a large enough effect; inconclusive means small, poorly fitted or top-dose-only effect, or another doubt; inactive means no such curve, though single readings can be large; an effect the other way counts as inactive or inconclusive. Potency means the concentration at half of the fitted maximal effect.

SMILES	FLuc inh	GPT2 inhibitor	hNpr1 antagonist	NIH3T3 tox	HEK293 tox	NPR1 antag cnf	NPR2 antag	FLuc counter	GloSensor cGMP
CC(C)NC(=O)C1CCCN(c2nc3ncccc3o2)C1 (centres undefined)	i	-9%[88.5 µM]	24%[70.6 µM]	i	2%[172 µM]	nt	nt	nt	nt
CSc1nc(N)c2ncn([C@@H]3O[C@H](COP(=O)(O)OP(=O)(O)OP(=O)(O)O)[C@@H](O)[C@H]3O)c2n1	nt	1%	nt	nt	nt	nt	nt	nt	nt
CSCC(=O)N[C@H]1CCN2C(=O)c3ccccc3NC(=O)[C@@H]2C1	i	1%[88.5 µM]	-3%[70.6 µM]	2%[174 µM]	-3%[172 µM]	nt	nt	nt	nt
Cc1noc(-c2cccc(OC3CN(C(=O)NCc4ccccc4)C3)c2)n1	i	-1%	-13%	?	?	nt	nt	nt	nt
C[S+](=O)([O-])CCn1ncc2cc(OCC3CCN(C(=O)OC4CCCC4)CC3)ccc21	i	0%	10µM*	?	?	11µM*	11µM*	-18%	9.7µM*
COc1ncccc1-c1cn(C)c(=O)n2cc(CNc3ccccc3)nc12	?	?	-8%[70.6 µM]	?	?	nt	nt	nt	nt
NC(=O)c1ccc(C(F)(F)F)nc1N1CCC(N2CCCC(O)C2)CC1 (centres undefined)	i	5%	2%	i	1%	nt	nt	nt	nt
O=C1N(C2CCCCC2)C[C@H]2CN(Cc3ccc(C(F)(F)F)cc3)CCN12	i	i	13µM*	?	?	16µM*	20µM*	-14%[86.2 µM]	16µM*
COCCN1C(=O)c2ccccc2C(C(=O)Nc2cc(C)ccc2OC)C12CCCCC2 (centres undefined)	i	i	?	-16%	?	22µM*	12µM*	-3%	8%
CCOc1ccc2c(n1)CCN(C(=O)NCC(C)C)C2	?	3%	6%	-20%	-17%	nt	nt	nt	nt
CNC(=O)CCn1ncc2cc(OCc3ccccc3-c3ccccc3Cl)ccc21	i	i	-14%[70.6 µM]	?	?	nt	nt	nt	nt
O=C1CC2(CCN(Cc3ccc(C(F)(F)F)cc3)C2)Nc2ccccc2N1 (centres undefined)	nt	i	nt	-25%	?	nt	nt	nt	nt
Cn1ncc2c(C(=O)N3CCN(Cc4ccccc4)CC3)cc(-c3ccc([S+](C)(=O)[O-])cc3)nc21	nt	-16%	nt	?	-21%	nt	nt	nt	nt
COc1ccc(C(=O)N2CCC3(CC2)N=C(c2cccc(Br)c2)NO3)c(OC)c1	i	4%	11µM*	?	?	24µM*	24µM*	6%	22µM*
COC(=O)c1cccc(NC(=S)N[C@H]2CO[C@H]3[C@@H]2OC[C@H]3OC(=O)Nc2cccc(C(F)(F)F)c2)c1	i	2%	?	?	45µM*	27µM*	22µM*	-5%	22µM*
COc1cccc(-c2noc(CC3CCN(C(=O)c4ccccc4)CC3)n2)c1	i	i	7.9µM*	?	40µM*	9.7µM*	11µM*	-6%	9.7µM*
O=C(Nc1ccc(F)c(Cl)c1)C1CCc2sc(C(=O)N3CCOCC3)cc2C1 (centres undefined)	i	i	8.9µM*	?	28µM*	11µM*	12µM*	4%	9.7µM*
Cc1noc([C@@H]2CC(F)(F)CN2C(=O)c2ocnc2C)n1	i	1%	0%	-3%	-3%	nt	nt	nt	nt
CCNC(=O)N1CC(N2C(=O)c3c(c(C)nn3-c3ccccc3)C2C2CC2)C1 (centres undefined)	nt	nt	nt	-27%	?	nt	nt	nt	nt
COc1ccc(C(=O)N2CCCN(c3cc(-c4ccccc4)[nH]n3)CC2)c(C)c1	i	-25%	11µM*	?	?	17µM*	19µM*	1%	17µM*
Cc1nn2c(c1-c1ccccc1Oc1ccccc1)N(C(=O)Cc1cccc(F)c1)CCC2	i	?	?	40µM*	?	?	?	1%	-23%
Cc1cc(C)n(CC(=O)N2CCC(c3nc(-c4ccccc4)no3)C2)n1 (centres undefined)	i	5%	-3%	-24%	-26%	nt	nt	nt	nt
O=C(N1CCC(n2cc(-c3nc(-c4ccccc4)no3)nn2)CC1)C1(c2ccccc2)CC1	i	i	13µM*	?	32µM*	24µM*	27µM*	-19%	24µM*
COCc1nc(-c2ccc(OC3CCN(C(=O)CCc4ccc(OC)cc4)C3)cc2)no1 (centres undefined)	i	2%	14µM*	?	?	27µM*	27µM*	-4%	?
COc1ccc(OCC2CN(CCc3ccccc3)S(=O)(=O)c3cccnc3O2)cc1 (centres undefined)	nt	-4%[27.3 µM]	nt	?	?	nt	nt	nt	nt
SMILES	FLuc inh	GPT2 inhibitor	hNpr1 antagonist	NIH3T3 tox	HEK293 tox	NPR1 antag cnf	NPR2 antag	FLuc counter	GloSensor cGMP
CCOc1ccccc1NC(=O)NCC(=O)N1CCCCCNC(=O)CC1c1ccccc1 (centres undefined)	i	-11%	1%	2%	i	nt	nt	nt	nt
CCOc1ccc(C(=O)N2CCN(c3cc(-c4ccc(Cl)cc4)[nH]n3)CC2)cc1	i	-4%	13µM*	?	?	22µM*	19µM*	-3%	15µM*
COc1ccc(S(=O)(=O)N2CCC3(CC2)CC(N(C)Cc2ccccc2)CCO3)cc1 (centres undefined)	i	i	11µM*	?	?	27µM*	?	1%	?
O=S(=O)(Nc1cccn2nc(C3CC3)nc12)c1cccnc1	i	?	7%	-21%	-13%	nt	nt	nt	nt
CCC1=C(C(=O)OC)C(c2cccc(OC)c2OC)N2C(CC(=O)N3CCOCC3)=CSC2=N1 (centres undefined)	i	i	-19%	-2%	-9%	nt	nt	nt	nt
O=C(c1ccc(F)cc1)N1CCCC(n2cc(-c3nc(-c4ccccc4)no3)nn2)C1 (centres undefined)	?	2%	?	?	?	24µM*	24µM*	?	24µM*
O=C1N[C@H](CC(=O)N2CCC(Cc3ccccc3)CC2)C(=O)Nc2ccccc21	i	i	10µM*	-21%	?	19µM*	12µM*	0%	-19%

Assay outcomes (PubChem)
